GLP1R inv ag: acts as inverse agonist at human GLP-1 receptor; HEK293 GLP-1R CRE-luciferase, luminescence, 24 h; GLP-1R form is constitutively active; Potency, µM (top dose mostly 38.3 µM), without a hit: at the top dose activity change, negative = inhibition, actives largely listed as inhibitors; actives 1.6% (n = 410,000); AID 624417; also: % is scaled to controls: 0 for no effect and ±100 for the full control effect; nearly all actives have a fitted effect of over 55% in size
Target sequence (P43220 whole entry, looked up): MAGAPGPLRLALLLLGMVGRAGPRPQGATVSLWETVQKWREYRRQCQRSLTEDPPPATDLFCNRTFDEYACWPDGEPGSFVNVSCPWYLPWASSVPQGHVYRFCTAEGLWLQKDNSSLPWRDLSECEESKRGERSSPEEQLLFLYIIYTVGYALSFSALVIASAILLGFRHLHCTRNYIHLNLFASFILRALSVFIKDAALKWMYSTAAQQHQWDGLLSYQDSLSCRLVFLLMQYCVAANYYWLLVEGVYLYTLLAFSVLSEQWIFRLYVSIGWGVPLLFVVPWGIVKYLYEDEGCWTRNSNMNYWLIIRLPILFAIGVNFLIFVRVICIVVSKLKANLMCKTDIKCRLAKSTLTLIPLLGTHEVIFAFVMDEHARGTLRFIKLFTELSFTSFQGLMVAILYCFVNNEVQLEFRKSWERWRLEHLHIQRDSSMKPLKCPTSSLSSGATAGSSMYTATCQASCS
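HEK293 cells stably co-expressing constitutively active GLP-1R and a cAMP-responsive luciferase reporter were seeded in DMEM with 10% Nu serum, given compounds after 12 h, and incubated 24 h at 37 deg C. Luminescence was then read.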
Mito fusion yeast: mitochondrial division inhibition or fusion activation | S. cerevisiae fusion-defective mutant growth rescue, CellTiterGlo 48 h | Potency, µM (doses to about 46.1 µM), inactives show top-dose growth rescue (activation), hits mostly activators | actives 0.23% (n = 320,000); also: % of control where 0% means no effect; nearly all actives have a fitted effect of over 45% in size
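Luminescent cell viability in 1536-well qHTS format served as the measure of rescued growth in ts fusion-mutant S. cerevisiae cultured on non-fermentable YPEG for 48 hours at 37C.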
GLP1R ag: GLP-1 receptor (human) agonism; HEK293 GLP-1R CRE-luciferase, luminescence, 4-6 h; cells express a hypersensitive GLP-1R form; Potency, µM (series often up to 45.6 µM), inactives show at the highest dose activation, most hits filed as activators; actives 0.007% (n = 380,000); also: % of control where 0% means no effect
HEK293 tox: cytotoxicity counter-screen for GLP-1 receptor inverse agonists | HEK293 cAMP-luciferase reporter cells, luminescence, 24 h | Potency, µM (top dose mostly 38.3 µM), without a hit: top-dose activity change, negative = inhibition, usual class: inhibitors | actives 0.13% (n = 410,000);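 also: loss of luciferase light is scored as toxicity; % is scaled to controls: 0 for no effect and ±100 for the full control effect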
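A 23 nL compound transfer followed 12 hours of cell culture at 37 deg C; exposure then lasted 24 hr. Luciferase assay detection reagent was dispensed and plates read for luminescence after a 12 min room-temperature wait.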
BRCA1 expr up: activators of BRCA1 expression | Potency, µM (series often up to 46.1 µM), for inactives: top-dose activation, actives largely listed as activators | MCF7-BRCA1-FFLuc reporter, luminescence, 48 h; response scale: scaled: vehicle 0%, 10 µM genistein 100% | actives 1.1% (n = 380,000); also: nearly all actives have a fitted effect of over 80% in size
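MCF7 cells carrying a BRCA1-firefly luciferase reporter (2000 cells/well, phenol-red free MEM) were attached for 2 h at 37 °C, then given compounds for 48 h. Luminescence was read 15 min after luciferase reagent; activity normalized to genistein (10 microM) and DMSO.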
* = called active by the depositor; ? = inconclusive; . = no result given; ! = not active in a repeat; [ ] = remark or other dose. Only some compounds are listed: those with a hit (about 2.8% of all), similar ones and a draw of the others. Calls follow the shape of the dose curve; as a rule, active = well fitted curve in the direction sought with a large enough effect; inconclusive = small, poorly fitted or top-dose-only effect, or another doubt; inactive = no such curve, though single readings can be large; an effect the other way counts as inactive or inconclusive. Potency is read from the fitted curve at half-maximal effect.

SMILES	GLP1R inv ag	Mito fusion yeast	GLP1R ag	HEK293 tox	BRCA1 expr up
Cc1ccc(C(=O)N2CCC(n3nccc3NC(=O)C3CCOC3)CC2)cc1 (configuration not stated)	7.7%	0.5%	1.5%	-1.8%	26.4%
Cc1ccccc1C(=O)O/N=C(\N)Cc1cccs1	?	-5.7%	14.8%	?	8.91µM*
CC(C)(C)OC(=O)N1Cc2ccccc2C[C@H]1C(=O)O	0.1%	0.7%	-9.1%	-7.8%	-18.2%
CC1CCN(c2oc(-c3ccccc3Cl)nc2C#N)CC1	?	9.5%	10.2%	7.6%	6.31µM*
OC(COC(c1ccc(Cl)cc1)c1ccc(Cl)cc1)CN1CCc2ccccc2C1 (configuration not stated)	5.01µM*	-21.1%	7.2%	?	-69.2%
CC(C)(C)C1CCC(=O)N(CCSc2ccccc2)CC1 (configuration not stated)	?	4.8%	18.7%	-6.5%	3.55µM*
CC(NC(=O)CN(C)Cc1nc2ccccc2c(=O)[nH]1)c1ccccc1 (configuration not stated)	21.6%	-0.9%	-2.1%	-0.5%	-9.9%
COc1ccc(NC(=S)NCCSc2ccc(C)cc2)c(OC)c1	10µM*	.	2.6%	?	-10.4%
O=C1c2ccccc2C(=O)c2cc(N3CCCCC3)ccc21	-44.2%	.	-0.1%	-6.1%	-97.3%
Cc1csc(NC(=O)c2ccc(N3CCCC3=O)cc2)n1	2.24µM*	-16.2%	-5.5%	5.2%	?
Cc1c(C(=O)OC(C)C)sc(NC(=O)C2c3ccccc3Oc3ccccc32)c1C(=O)OC(C)C	8.91µM*	.	.	12.0%	.
CC(C)(C)OC(=O)N1CCC(c2c(C(=O)N3CCc4ccccc4C3)cnn2-c2ccc(Cl)cc2)CC1	?	.	.	8.0%	.
Cc1ccnc(Nc2nc(-c3ccc(O)cc3O)cs2)c1	?	-5.7%	29.6%	-19.9%	7.94µM*
Cc1ccc(S(=O)(=O)Oc2ccccc2-c2ccccc2)cc1	2.51µM*	.	8.4%	-24.8%	-33.2%
CCOC(=O)CNC(=O)c1ccc(SCC)cc1	1.8%	-2.7%	6.3%	4.4%	12.6µM*
CC(=O)N1N=C(c2ccc(Cl)cc2)OC1c1ccc(C(C)C)cc1 (configuration not stated)	-17.5%	-8.8%	0.9%	-10.9%	89.8%
c1ccn(-c2ccc(-c3ccn[nH]3)cc2)c1	-23.1%	?	4.8%	-1.5%	5.01µM*
COc1ccc(N2CCN(C(=O)c3cccc(Br)c3)CC2)c([N+](=O)[O-])c1	?	0.2%	15.8%	-10.6%	-4.9%
Cc1ccccc1CNC(=O)Cc1ccccc1[N+](=O)[O-]	0.8%	-3.1%	5.8%	20.6%	14.1µM*
COc1ccc2oc(C(=O)NCC3CCCO3)c(C)c2c1 (configuration not stated)	?	-0.6%	10.1%	-1.8%	?
COc1ccc(C2c3[nH]c4ccccc4c3CCN2Cc2ccoc2)c(F)c1 (configuration not stated)	4.47µM*	?	-1.5%	8.8%	-45.8%
COc1ccc2nc(NC(=O)CSC3=NCCS3)sc2c1	?	-3.8%	1.7%	?	28.1%
CN(C(=O)c1cnc(N2CCN(c3ncccn3)CC2)c2ccccc12)c1ccc(Cl)cc1	2.1%	2.9%	-0.3%	-5.2%	-83.3%
C[N+]1=C(/C=C/Nc2ccccc2Cl)C(C)(C)c2ccccc21	-13.6%	-3.4%	5.6%	-7.0%[1.53 µM]	-35.8%
COCOc1cccc(CN2CCC2(C)C(=O)Nc2ccc(OC)c(OC)c2)c1 (configuration not stated)	6.2%	.	20.4%	-2.7%	4.0%
SMILES	GLP1R inv ag	Mito fusion yeast	GLP1R ag	HEK293 tox	BRCA1 expr up
CCNC(=S)NN=C1c2ccccc2-c2ccccc21	?	-0.7%	26.8%	?	-18.3%
O=C(COC(=O)c1n[nH]c2ccccc12)c1ccc(F)c(F)c1	?	13.7%	13.6%	-9.1%	12.7%
Cc1cc2c(cc1C)NC(=O)CC(c1ccccc1)=N2	20.0%	.	9.9%	-8.4%	3.16µM*
O=[N+]([O-])c1ccc(NC2CCCC2)cc1	11.5%	7.9%	-1.8%	3.0%	-2.7%
CN(C)Cc1c(C(=O)N/N=C/c2cccc(OCc3c(F)cccc3Cl)c2)nnn1-c1nonc1N	13.1%	-4.3%	-0.1%	-4.9%	-0.4%
COc1ccc(N(CC(=O)NC(C)c2ccccc2)S(=O)(=O)c2c(C)noc2C)cc1 (configuration not stated)	8.91µM*!	4.2%	-1.8%	-13.5%	-2.3%
C/C(NC(=O)c1ccccc1F)=C1\C(=O)C[C@@H]2[C@H]1C2(C)C	?	12.2%	13.6%	-1.7%	11.2µM*
CC(=O)Nc1cccc(C(=O)NCCc2ccco2)c1	-33.9%	-3.6%	2.7%	?	?
Cc1ccc(S(=O)(=O)NC2CCCc3ccccc32)cc1C (configuration not stated)	5.01µM*	1.2%	1.8%	-4.2%	0.9%
COc1cc2c(cc1NC(=O)COC(=O)[C@@H](NS(=O)(=O)c1ccccc1)C(C)C)oc1ccccc12	?	12.8%	16.0%	15.4%	-44.4%
CN(C(=O)Nc1ccc(Cl)cc1Cl)[C@H]1c2cc(Br)ccc2OC[C@H]1CO	?	19.0%	-5.9%	-22.6%	-29.0%
COc1cc(OC)cc(C(=O)Nc2ccc(Nc3ccccc3)cc2)c1	11.2µM*	-2.3%	13.5%	-25.0%	7.1%
Cc1nc2ccc(NC(=O)Cc3cccs3)cc2s1	7.4%	-11.1%	-2.3%	0.4%	3.55µM*
OC(COC(c1ccccc1)c1ccccc1)CN1CCc2ccccc2C1 (configuration not stated)	10µM*	-2.7%	?	-1.2%	-43.5%
Cc1ccc(C(c2c(NC(=O)c3ccco3)sc(C)c2C)N2CCOCC2)cc1 (configuration not stated)	-14.6%	.	5.1%	3.9%	-2.8%
COc1ccccc1N1CCN(C(=O)CSc2nc3ccccc3nc2N2CCC(C)CC2)CC1	5.01µM*	11.8%	8.7%	-0.6%	-51.9%
N/C(CS(=O)(=O)c1ccc(F)cc1)=N\O	2.6%	-0.4%	0.8%	-4.3%	-5.7%
Cc1ccc2nc(-c3ccc(N)cc3)sc2c1	4.47µM*	-5.5%	-5.7%	-8.0%	-64.1%
CC1=Nc2ccccc2/C1=C/c1sc(=S)n(-c2cccc(C(=O)O)c2)c1O	1.7%	-4.7%	-1.5%	-2.7%	-12.9%
CCN(CC)S(=O)(=O)c1ccc(C)c(NC(=O)CN2C(=O)NC3(CCCC3)C2=O)c1	-2.0%	12.5%	6.5%	1.0%	3.4%
COc1cccc(C(=O)NC2=NCCS2)c1OC	0.0%	2.1%	10.9%	9.6%	12.6µM*
O=C(Nc1cccc(C(F)(F)F)c1)C1CCN(S(=O)(=O)c2cccc3nsnc23)CC1	?	.	-3.0%	-11.0%	-54.7%
OC(COc1ccc(Cl)c2ccccc12)CN1CCN(c2ccccn2)CC1 (configuration not stated)	10µM*	-21.1%	0.0%	-5.0%	-0.4%
COc1ccc(CN2C[C@H]3CCCN3c3cc(Br)ccc3S2(=O)=O)cc1	0.891µM*	.	14.7%	-24.7%	-30.2%

Compound activity from PubChem BioAssay.
